Where a name gives a salt, the structure may show the parent alone.
System: Danio rerio larvae (5 dpf)
Assay: optomotor response to red moving lines, difference vs DMSO (percentage points (treated minus DMSO)); higher = more of the behaviour than the DMSO vehicle control
Conditions: 10 µM; exposure time: 3 h pre-incubation + 3 h imaging
Protocol: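 5-dpf wild-type zebrafish larvae were imaged in 96-well plates. They were treated with 190 Tocris FDA-approved drugs at 10 µM (1 µl/ml DMSO) for 3 h before and 3 h during imaging at 28.5 °C, 48 larvae per drug. Automated image analysis gave % time moving and optomotor responses. Values are drug group mean minus DMSO vehicle mean (n=844), in percentage points, for 10 behaviours.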

Structure (SMILES)	optomotor response to red moving lines
CC(C)C[C@H]1C(=O)N2CCC[C@H]2[C@]2(O)O[C@](NC(=O)[C@@H]3C=C4c5cccc6[nH]c(Br)c(c56)C[C@H]4N(C)C3)(C(C)C)C(=O)N12 [Bromocriptine mesylate]	-29
O=c1[nH]c2ccccc2n1C1CCN(CCCC(c2ccc(F)cc2)c2ccc(F)cc2)CC1 [Pimozide]	-0.227
CCN(C)C(=O)Oc1cccc([C@H](C)N(C)C)c1 [Rivastigmine tartrate]	-8.95
N[C@@H]1C[C@H]1c1ccccc1 [Tranylcypromine hydrochloride]	12.9
CN1C[C@H](C(=O)N[C@]2(C)O[C@@]3(O)[C@@H]4CCCN4C(=O)[C@H](Cc4ccccc4)N3C2=O)C[C@@H]2c3cccc4[nH]cc(c34)C[C@H]21 [Dihydroergotamine mesylate]	11.5
COc1ccc(C(CN(C)C)C2(O)CCCCC2)cc1 (stereo unspecified) [Venlafaxine hydrochloride]	18.8
CC(O)(CS(=O)(=O)c1ccc(F)cc1)C(=O)Nc1ccc(C#N)c(C(F)(F)F)c1 (stereo unspecified) [Bicalutamide]	-10.4
C=C1C[C@@H]2[C@H](CC[C@]3(C)C(=O)CC[C@@H]23)[C@@]2(C)C=CC(=O)C=C12 [Exemestane]	6.78
C=CCN1C[C@H](C(=O)N(CCCN(C)C)C(=O)NCC)C[C@@H]2c3cccc4[nH]cc(c34)C[C@H]21 [Cabergoline]	-3.05
CC[C@@H](C(N)=O)N1CCCC1=O [Levetiracetam]	0.251
COc1cc2c(cc1OC)C1CC(=O)C(CC(C)C)CN1CC2 (stereo unspecified) [Tetrabenazine]	-1.77
